Source: PubChem BioAssay (National Center for Advancing Translational Sciences (NCATS))
FBPA Giardia inh = Giardia lamblia aldolase inhibition. A8B2U2. purified Giardia FBPA. Potency, µM (titrated, usually from 59.6 µM), inactives show at the highest dose activity, negative = inhibition, actives largely listed as inhibitors. hit rate 0.71% among 290,000; note: potency is the fitted concentration of half-maximal effect; nearly all actives have a fitted effect of over 55% in size
Target sequence (A8B2U2 whole entry, looked up): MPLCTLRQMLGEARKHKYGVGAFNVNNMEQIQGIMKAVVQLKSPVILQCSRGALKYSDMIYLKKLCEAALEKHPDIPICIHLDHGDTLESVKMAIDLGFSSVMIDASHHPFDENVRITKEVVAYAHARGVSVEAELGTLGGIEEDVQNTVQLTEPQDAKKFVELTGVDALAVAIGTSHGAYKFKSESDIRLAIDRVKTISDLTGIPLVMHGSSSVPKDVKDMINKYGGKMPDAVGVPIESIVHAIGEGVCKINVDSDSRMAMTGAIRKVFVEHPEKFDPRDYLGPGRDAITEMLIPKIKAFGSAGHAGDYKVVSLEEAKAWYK
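Giardia FBPA (40 nM reagent) was preincubated 10 min at RT with compound (up to 57.5 uM final), then substrate plus GAPDH/TPI/NAD/arsenate coupling system with diaphorase/resazurin was added; resorufin fluorescence (525/598 nm) was read after 20 min.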
Sm TGR block = S. mansoni TGR enzyme inhibition; Q962Y6; purified TGR, DTNB reduction, TNB absorbance 405 nm; Potency, µM (highest dose often 114 µM), inactives show at the top dose activity change, negative = inhibition, most hits filed as inhibitors; hit rate 3% among 360,000; AID 485364; note: potency is the fitted concentration of half-maximal effect; nearly all actives have a fitted effect of over 60% in size
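First, TGR (20 nM dispensed) and NADPH were mixed with compound. Second, a 15 min room-temperature incubation followed. Third, further NADPH and then DTNB were added to start the reaction. Finally, TNB absorbance was monitored kinetically.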
RE007 growth inh = less growth of the S. pombe RE007 Vpr strain. S. pombe RE007 Vpr strain, BacTiter-Glo ATP luminescence, 24 h. Potency, µM (highest dose often 92.2 µM), for inactives: at the highest dose activity change, negative = less growth, actives largely listed as inhibitors. hit rate 0.21% among 360,000; active = well fitted falling curve with a large enough effect; inconclusive = small, poorly fitted or top-dose-only effect; inactive = no such curve, though single readings can be large or run the other way; note: potency is the fitted concentration of half-maximal effect; nearly all actives have a fitted effect of over 50% in size
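Fission yeast RE007 carrying one integrated HIV-1 vpr copy, seeded at OD 0.01 in PMG+AL medium with 23 nL pinned compound. Grown 24 h at 30 degrees; viability read by BacTiter-Glo luminescence after 5 min.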
FMDV antiviral = blocks foot and mouth disease virus. FMDV antiviral cell-based qHTS. AID 1159524. Potency, µM (top dose mostly 57.9 µM), for the others: at the highest dose activity change, negative = inhibition, usual class: inhibitors. hit rate 1.2% among 410,000; calls by dose curve; tested in HEK293T cells; note: read-out not given here; potency is the fitted concentration of half-maximal effect; nearly all actives have a fitted effect of over 45% in size
TbPYK inhibitor = T. brucei pyruvate kinase inhibition; TbPYK enzyme, Kinase-Glo Plus ATP luminescence, 45 min; Potency, µM (doses to about 76.8 µM), for the others: at the highest dose activity, negative = inhibition, actives largely listed as inhibitors; hit rate 0.12% among 410,000; Q57TT1; note: potency is the fitted concentration of half-maximal effect; nearly all actives have a fitted effect of over 50% in size
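Assay buffer: 50 mM TEA pH 7.2, 100 mM KCl, 10 mM MgCl2, 0.05% BSA, 0.01% Tween-20. Pyruvate kinase from T. brucei plus substrate met compound, then ADP (130 uM final). Luminescence was read post 45 min RT.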
HCMV antiviral = human cytomegalovirus inhibition. HFF cells, HCMV-luciferase reporter, 72 h; active compounds read low. activity change, negative = inhibition, % at 57.5 µM. hit rate 4.5% among 410,000. AID 1259415; in the data active = activity change below about -60%; inconclusive = no clear call, values can overlap the other calls; inactive = above about -39%
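HFF cells seeded 16 h at 37C, treated with compounds, infected with luciferase-reporter HCMV at MOI 1 PFU/cell; luciferase read at 72 h post infection, normalized to buffer-only and Salinomycin controls.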
Numbers without * were called inactive; ? = inconclusive; . = no result given; [ ] = remark or other dose. Most compounds without a hit are left out; they make up all but 7.7% or so of the library. Unless noted, calls come from the whole dose curve; as a rule, active = well fitted curve in the direction sought with a large enough effect; inconclusive = small, poorly fitted or top-dose-only effect, or another doubt; inactive = no such curve, though single readings can be large; an effect the other way counts as inactive or inconclusive. % is set by controls: 0 for no effect and ±100 for the full control effect.

SMILES	FBPA Giardia inh	Sm TGR block	RE007 growth inh	FMDV antiviral	TbPYK inhibitor	HCMV antiviral
CCc1ccc(-c2nc(CSCC(=O)N3CCN(c4ncccn4)CC3)c(C)o2)cc1	-2%	-20%	-1%	22µM*	3%	?
COC(=O)c1ccc(/C=N/NC(=O)c2ccc3nc[nH]c3c2)cc1	15%	-7%	-7%	6%	-4%	?
COC(=O)CCC(C)C1CCC2C3C(O)C[C@@H]4CC(O)CC[C@@]4(C)C3CC(O)[C@]12C (some centres not stated)	4%	.	.	-7%	.	.
COc1cccc(Cn2c(=O)cnc3cnc(Oc4ccccc4)nc32)c1	-23%	.	.	-17%	.	.
OCCCNCc1cc2ccc(F)cc2nc1N1CCN(c2cccc(Cl)c2)CC1	.	.	.	0%	.	.
Cc1ccc(CNC(=O)c2ccc([N+](=O)[O-])o2)cc1	-16%	35µM*	?	-11%	-1%	-38
Cc1cc2c(C)nc3ccccc3c2o1	1%	0%	-12%	-28%	1%	-22
Oc1c(C(c2ccc(Cl)cc2)N2CCOCC2)sc2nc(-c3ccco3)nn12 (configuration not stated)	.	4%	.	-4%	-7%	3
Cn1cccc1/C=C1\SC(=S)N(NC(=O)c2ccccc2O)C1=O	-18%	-6%	-4%	-2%	-15%	-37
Cc1cc(C)nc(N/N=C/c2cc(C)n(CC(F)(F)F)c2C)n1	-10%	-6%	-9%	17%	3%	-75*
c1cncc(-c2nc(NCc3ccco3)c3ccccc3n2)c1	-2%	25µM*	-18%	-19%	6%	35
O=C(COC(=O)/C=C/c1ccc(F)cc1)NCc1ccco1	3%	3%	3%	1%	-3%	46
O=[N+]([O-])c1ccc(Sc2nc3ccccc3[nH]2)c(Cl)c1	.	.	.	.	.	16
O=S(=O)(NCCc1csc(-c2cccnc2)n1)c1cc(F)ccc1F	1%	-14%	3%	40%	1%	-61*
O=C(COC(=O)c1ccc([N+](=O)[O-])s1)Nc1ccccc1	-4%	?	?	-2%	-12%	-5
S=C(NCc1cccnc1)Nc1cccc2ccccc12	6%	32µM*	-8%	-8%	-12%	1
Cn1c(=O)c2c(-c3ccccc3)n(Cc3ccccn3)cc2n(C)c1=O	-11%	28µM*	-13%	-24%	-13%	9
CCn1c2ccccc2c2cc(NC(=O)CSc3nnc(-c4ccc(OC)c(OC)c4)n3N)ccc21	-6%	-25%	-8%[3.69 µM]	4%	.	6
O=C(Nc1ccccc1)C1=C[C@@H](C2CCCCC2)C[C@@H](OCCCCO)O1	-5%	-31%	-4%	-3%	-3%	?
Cc1ccc(/C=C2\C(=O)NC(=O)N(CCc3ccc(F)cc3)C2=O)o1	-1%	11µM*	2%	22µM*	-7%	27
Cc1ccc(C)n1-c1ccc(N(C)C)cc1	?	32µM*	-17%	-13%	-9%	?
CCOc1cc(/C=C2\C(=O)ON=C2c2ccccc2)cc(Br)c1O	-17%	1.4µM*	-8%	11µM*	-19%	-22
COc1cccc(NC(=O)c2cc(-c3ccc(C)o3)nc3ccccc23)c1	8%	35µM*	-14%	-11%	-21%	29
Cc1nn(C(C)C(=O)NCc2cccc(F)c2)c(=O)c2c1sc1ccccc12 (configuration not stated)	.	2%	.	-14%	-7%	-16
CC(C)OCCCn1c(SCc2ccccc2C#N)nc2c(sc3ccccc32)c1=O	.	5%	.	1%	-11%	-3
SMILES	FBPA Giardia inh	Sm TGR block	RE007 growth inh	FMDV antiviral	TbPYK inhibitor	HCMV antiviral
CCOC(=O)[C@@H](C)NS(=O)(=O)N(Cc1ccccc1)[C@H](C(=O)OC)C(C)C	.	-2%	2%	-8%	-8%	-19
COc1ccccc1-c1cc(C(F)(F)F)nc(S(=O)(=O)CCCC(=O)NC(C)C)n1	8%	-2%	1%	8.9µM*	2%	-22
CC1(C)CC(=O)C(=CN2CCN(C(=O)c3ccco3)CC2)C(=O)C1	-8%	?	-4%	-18%	-19%	-31
Cc1ccc(OCCn2cnc3c2c(=O)n(C)c(=O)n3C)cc1	1%	4%	7%	?	1%	-76*
COc1cccc(/C=N/Nc2nc3ccccc3n3cnnc23)c1O	-30%	-11%	6%	5%	23%	-103*
COc1ccc2c(c1)OC(C)CN(CCC(=O)NCC1OCCc3ccccc31)C2 (configuration not stated)	.	.	.	-5%	.	.
CCCCCOC(=O)Nc1nc(=O)n(C2O[C@H](C)[C@@H](O)[C@@H]2O)cc1F (some centres not stated)	.	.	.	.	-22%	.
CS(=O)(=O)Nc1cccc(-c2ccc3ncnc(NCc4cccnc4)c3c2)c1	1%	.	.	-4%	.	.
Cc1ccc(CS(=O)(=O)Cc2ccc(C(=O)N3CCC4(CC3)OCCO4)o2)cc1	0%	45µM*	17%	.	0%	9
Cc1cc(Sc2ncnc(N)c2[N+](=O)[O-])ncn1	?	0.89µM*	-16%	20µM*	-11%	.
Cc1ccc(/C=C2/C(=O)NC(=O)N(Cc3ccc(F)cc3)C2=O)o1	2%	20µM*	.	.	.	28
Cc1cc(-n2c(C)cc(C(=O)CN3C(=O)C(=O)N(C)C3=O)c2C)no1	.	.	20%	4%	2%	11
COc1cccc(CN(C)C(=O)c2ccc(OCC(=O)Nc3cccc(C(F)(F)F)c3)c(OC)c2)c1	.	4%	-10%	?	-3%	-86*
FC(F)(F)c1nnc2c(Sc3ccccn3)nc3ccccc3n12	6%	25µM*	-4%	6%	-12%	-3
O=C1/C(=C/c2cccnc2)Sc2ccccc21	-3%	6%	28µM*	30%	6%	74
CCCC[C@H](NC(=O)[C@H](CC(C)C)NC(=O)[C@@H](Cc1c[nH]c2ccccc12)NC(=O)[C@H](Cc1ccccc1)NC(=O)[C@@H](Cc1c[nH]c2ccccc12)NC(=O)[C@H](CC(N)=O)NC(=O)[C@@H](Cc1c(Cl)cccc1Cl)NC(=O)[C@@H]1CCCN1C(=O)[C@H](Cc1ccccn1)NC(=O)[C@@H]1CCCN1C(=O)[C@H](N)CCCCNC(=O)c1cccnc1)C(N)=O	2%	.	.	.	.	.
Cc1ccc(S(=O)(=O)N2CCc3ccccc3CC2)cc1	.	.	-10%	-3%	6%	-78*
CCc1ccc(S(=O)(=O)c2nnn3c2nc(NCc2cccs2)c2sccc23)cc1	.	1%	.	8%	-1%	-3
Cc1ccc(/C=N/Nc2ccc(C(=O)O)cc2)s1	0%	1%	-16%	6.3µM*	-22%	-73*
Cc1ccc(S(=O)(=O)c2nc(-c3ccccc3)oc2N2CCC(C(N)=O)CC2)cc1	-3%	14µM*	5%	16%	3%	70
